These results are taken from PubChem BioAssay AID463218 (Sanford-Burnham Center for Chemical Genomics, 2010).

About 3,700 (84%) of roughly 4,400 compounds were called active. So high a share suggests a set chosen from earlier hits. Not all results are given here. A number with no mark means an inactive call.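 How the source made its calls: active means inhibition above about 39% in either of two replicate wells at 20 µM (limit read from the data); inactive means the rest.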

The nature of this experiment: growth inhibition of tim23-1 ts yeast, retest – luminescence, single concentration, confirmation (AID 463218).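 Further: temperature-sensitive tim23-1 mutant grown at 25 °C; 0% = DMSO wells with yeast and 100% = medium wells without yeast.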 Particulars: S. cerevisiae tim23-1 growth, BacTiter-Glo luminescence, 24 h; at 20 µM; hits give high values.
As a reminder, the inhibition is the relative decrease from the control value, in per cent. In the case of `Clc1ccc(Nc2ccc3ccccc3n2)cc1`, the inhibition is 43.8% (active).

For `CSC(=S)N/N=C/c1c[nH]c2ccccc12`, the inhibition is 52.5% (active).

On to `O=c1ccc2c(-c3ccccc3S(=O)(=O)O)c3ccc(O)c(O)c3oc-2c1O`, for which the inhibition is 43.4% (active).

As for `CCCc1[nH]nc2c1C(c1ccc(Br)s1)C(C#N)=C(N)O2` (configuration not stated), the inhibition is 73.6% (active).

Turning to `CCCNc1ncnc2sc(C)c(C)c12`, the inhibition is 27.9%.

As for `COc1ccc(NC(=O)/C(Cl)=C(/Cl)S(=O)Cc2ccc(C)cc2)cn1` (configuration not stated), the inhibition was 27.6%.

Turning to `CCN1C(=O)/C(=C2\SC(N3CCCCC3)=NC2=O)c2ccccc21`, the inhibition is 41.5% (active).

Turning to `COc1ccc(CS(=O)/C(Cl)=C(/Cl)C(=O)Nc2ccc(OC)nc2)cc1` (configuration not stated), the inhibition was -9.55%.

Take `COc1ccc2nc(NC(=O)NC3CCCCC3)sc2c1`: the inhibition was 53.1% (active).

Regarding `Cc1ccc2c(c1)c1ncnc(N3CCc4ccccc4C3)c1n2C`, the inhibition was 45.2% (active).

As for `CCC(=O)Nc1nc(C)c(C(=O)Nc2cccc(Cl)c2)s1`, the inhibition was 75.2% (active).

In the case of `C=CCNC(=O)c1ccc2c3n(nc2c1)-c1ccc(C)cc1CO3`, the inhibition was 75.2% (active).

As for `Cc1ccccc1NCC(=O)N/N=C\c1ccc([N+](=O)[O-])s1`, the inhibition was 79.3% (active).

Turning to `COc1cc(/C=C2/C(=O)ON=C2C)ccc1OCc1cccc(F)c1`, the inhibition was 53.9% (active).

With `CN1C(=O)/C(=N/OC(=O)c2ccccc2Br)c2ccccc21`, the inhibition is -64.7%.

As for `O=C(N/N=C/C=C/c1ccco1)c1cccs1`, the inhibition is 68.9% (active).

Regarding `COc1ccc(C(=O)Nc2ccccc2C(=O)N/N=C/c2ccccc2OC)cc1`, the inhibition was 72% (active).

Regarding `COc1ccc(-c2cc(C3CCN(c4ncccc4[N+](=O)[O-])CC3)[nH]n2)cc1`, the inhibition was 46% (active).

Regarding `COc1ccccc1-c1n[nH]c2c1[C@H](C)CC[C@H]2C(C)C`, the inhibition was 61.8% (active).

In the case of `CC(C)NC(=O)/C(C#N)=C\c1ccc(N(C)C)c(Br)c1`, the inhibition was 62.2% (active).

Consider `COc1ccc(/C(N)=N/OC(=O)CCCc2ccccc2)cc1`, for which the inhibition is 41.2% (active).

In the case of `N/C(Cc1ccc([N+](=O)[O-])cc1)=N\OC(=O)COc1ccc2ccccc2c1`, the inhibition is 72.3% (active).

Turning to `O=c1c(-c2ccc3c(c2)OCCO3)c(C(F)(F)F)oc2cc(O)cc(O)c12`, the inhibition was 63.5% (active).

As to `O=C1c2ccccc2S(=O)(=O)N1CC(O)Cn1c2ccccc2c2ccccc21` (configuration not stated), the inhibition is 90.8% (active).

On to `CCn1c2ccccc2c2cc(NC(=S)N3CCOCC3)ccc21`, for which the inhibition is 31.6%.

As to `N/C(=N\OC(=O)CCc1ccccc1)c1ccc(Cl)cc1`, the inhibition was 67.7% (active).

As to `O=C1NC(Nc2nc3ccccc3s2)(C(F)(F)F)C(=O)N1C1CCCCC1` (configuration not stated), the inhibition is 63.5% (active).

For the compound `CCCCCCc1ccc(O)cc1O`, the inhibition is 45.3% (active).

Take `Cc1onc(NC(=O)c2ccc([N+](=O)[O-])o2)c1Br`: the inhibition is 50.6% (active).

As to `CC(C)Cn1c(N)c(C(=O)NCc2cccs2)c2nc3ccccc3nc21`, the inhibition is 46.1% (active).

As to `Cc1ccc(-c2ccc(/C=N/NC(=O)CN3CCOCC3)o2)cc1[N+](=O)[O-]`, the inhibition was 76.8% (active).

Regarding `COc1ccc(Nc2nc(N)nc(CSC(=S)N3CCC(C)CC3)n2)cc1`, the inhibition is 49.7% (active).

Consider `CCc1ccccc1NC(=O)CN(c1ccc(OC)cc1OC)S(=O)(=O)c1ccccc1[N+](=O)[O-]`, for which the inhibition was 32.9%.

For the compound `Cc1ccc(C(=O)OC2=CC(=O)CC(C)(C)C2)cc1`, the inhibition is 38% (active).

Consider `CCOc1ccccc1/C=c1\sc2nc(-c3ccco3)nn2c1=O`, for which the inhibition was 56.6% (active).

Take `COc1ccc(/C=C2/C(=O)N(c3ccccc3)N=C2C)c(OC)c1`: the inhibition is 49.5% (active).

On to `c1ccc2cc(CCCc3cc4ccccc4cn3)ncc2c1`, for which the inhibition is 40.3% (active).

Take `O=Cc1cn(-c2ccccc2)nc1-c1ccccn1`: the inhibition is 57.2% (active).

With `CCc1ccc2oc(-c3ccc(N)cc3)nc2c1`, the inhibition is 58.8% (active).

As to `Cc1oc2c(c1C(=O)N1CCOCC1)C(=O)c1ccccc1C2=O`, the inhibition is 59.5% (active).

Take `COc1ccc(C(=O)NC(=S)NC2CCCCC2)cc1`: the inhibition was 59.2% (active).

With `O=[N+]([O-])c1ccc2c(c1)Nc1nc3ccccc3nc1N2`, the inhibition is 48.9% (active).

In the case of `O=C(CC(O)(C(F)(F)F)C(F)(F)F)Nc1ccc(Cl)c(Cl)c1`, the inhibition is 92.1% (active).

`O=C(CNC(=O)OCc1ccccc1)Oc1cc2oc(=O)cc(-c3ccccc3)c2cc1Cl`: the inhibition was 31.1%.

Consider `COc1ccc(C(=O)O/N=C(\N)Cc2ccc(Cl)cc2Cl)cc1OC`, for which the inhibition is 52.8% (active).

In the case of `CC1(C)C=Cc2c(ccc3c2OC[C@@H](c2ccc(O)cc2O)C3)O1`, the inhibition is 29.5%.

For `O=C1Oc2ccccc2C(=O)/C1=C/c1ccccc1O`, the inhibition was 89% (active).

For `CC(=O)Oc1ccc(N(C(C)=O)S(=O)(=O)c2ccc3ccccc3c2)cc1Br`, the inhibition is 52.9% (active).

For the compound `O=c1c2cc(Br)ccc2nc(-c2cccc(Cl)c2)n1O`, the inhibition was 60.2% (active).

In the case of `CC1CCCC(C)N1C(=O)CN1CCN(c2nc(-c3ccc(F)cc3)cs2)CC1` (configuration not stated), the inhibition is 54.5% (active).

With `Cc1ccc(C(=O)COc2cccc(NC(=O)c3ccco3)c2)cc1`, the inhibition is 52.7% (active).

For `O=C(c1cc(-c2ccc(O)cc2)on1)N1CCCc2ccccc21`, the inhibition is 50.6% (active).

As for `Clc1ccc(C2CC(c3cccs3)n3ncnc3N2)cc1Cl` (configuration not stated), the inhibition is 40.9% (active).

In the case of `CCOc1cc(NC(=O)c2ccccc2C(=O)O)c(OCC)cc1NC(=O)c1ccccc1F`, the inhibition is 66.5% (active).

For the compound `COC(C/C=C/C(=O)[C@@H](C)OCc1ccccc1)OC`, the inhibition is 55.2% (active).

In the case of `CCc1nnc(NS(=O)(=O)c2ccc(NC(=S)NC(=O)/C=C/c3cccs3)cc2)s1`, the inhibition is 25.8%.

In the case of `O=C(Nc1ccccc1)c1nnsc1S(=O)(=O)c1ccc(Cl)cc1`, the inhibition is 93% (active).

Regarding `CC(=O)N1N=C(c2ccncc2)OC1(Cc1ccccc1)Cc1ccccc1`, the inhibition was 49.8% (active).

With `Cc1[nH][nH]c(=O)c1C(c1ccc(-c2ccc(Cl)cc2)o1)c1c(C)[nH][nH]c1=O`, the inhibition was 62.4% (active).

`O=C1CC(Sc2ncn[nH]2)C(=O)N1c1ccccc1` (configuration not stated): the inhibition was 37.8%.

Consider `Cc1cc(C)c(S(=O)(=O)c2ccccc2)c(OC(=O)c2c(F)cccc2Cl)n1`, for which the inhibition is 61.8% (active).

Turning to `CNC(=O)/C(C#N)=C/c1c(F)cccc1Cl`, the inhibition is 71.8% (active).

For `Cc1ccoc1C(=O)Nc1cccc(Oc2ccccc2)c1`, the inhibition was 75.2% (active).

As for `O=C1C=C(c2cccc(Cl)c2O)C[C@@H](c2ccc(F)cc2)C1`, the inhibition was 51.5% (active).

As for `CC[C@]1(C(=O)OC)[C@H]2C(=O)N(Cc3ccccc3)C(=O)[C@H]2[C@H]2CN=C(SCc3ccc(Cl)cc3)N21`, the inhibition is 31.4%.

Turning to `CCSC1=C(C#N)C(=O)n2c1cc1c2CCCC1`, the inhibition was 56.1% (active).

Take `CCCC(=O)N1CCN(c2nnc(-c3ccc(C)cc3)c3ccccc23)CC1`: the inhibition is 16%.

With `N/C(=N\OC(=O)CC1CCCCC1)c1ccccc1`, the inhibition was 53.1% (active).

Consider `Clc1ccc(Nc2nc(-c3cccs3)cs2)nc1`, for which the inhibition is 68.5% (active).

Regarding `O=C(NCCc1ccc(F)cc1)c1ccc(S(=O)(=O)N2CCCCC2)cc1`, the inhibition was 56% (active).

For `Cc1ccc(C2CC(=O)NC(SCC(=O)OCc3ccccc3)=C2C#N)o1` (configuration not stated), the inhibition was 53.8% (active).

On to `O=c1oc(-c2ccccc2NS(=O)(=O)c2ccc(Cl)cc2)nc2ccccc12`, for which the inhibition is 56% (active).

Regarding `CC(=O)Oc1ccc2c(c1)C(=O)c1ccccc1C2=O`, the inhibition is 68.2% (active).

For the compound `COC(=O)N/N=C/c1ccc(-c2ccc(Cl)c(Cl)c2)o1`, the inhibition was 43.3% (active).

In the case of `COc1ccc(C(C[N+](=O)[O-])n2nc(C)cc2C)cc1` (configuration not stated), the inhibition is 62% (active).

Take `O=C(/C=C/c1ccc(Cl)c([N+](=O)[O-])c1)c1cccnc1`: the inhibition was 73.4% (active).

On to `Cc1cc(N)n2nc(-c3ccc(C(C)(C)C)cc3)cc2n1`, for which the inhibition is 72.7% (active).

Consider `O=C(COC(=O)c1ccc(O)cc1O)c1ccc2c(c1)OCCO2`, for which the inhibition is 21%.

Turning to `Cc1ccc2nc(-c3ccc(NC(=O)c4cccnc4)cc3)oc2c1`, the inhibition is 42.7% (active).

Regarding `N/C(Cc1ccc([N+](=O)[O-])cc1)=N\OC(=O)C1CCCCC1`, the inhibition was 64.3% (active).

`Cc1cccc(-c2nc(Nc3ccc(O)cc3)c3ccccc3n2)c1`: the inhibition is -19.6%.

In the case of `O=C(/C=C/c1ccccc1)c1ccccc1O`, the inhibition was 62.4% (active).

Consider `C[C@@H]1C(c2ccc(F)cc2)=NN(c2ccc(Br)cc2)[C@H]1C(=O)N1CCOC1=O`, for which the inhibition was 44.6% (active).

In the case of `COC(=O)c1c(NC(=O)CSc2nncs2)sc2c1CCCCC2`, the inhibition is 46.1% (active).

`O=C1Nc2ccccc2/C1=C/c1ccnc2ccccc12`: the inhibition is 56.8% (active).

Turning to `O=C(NC(=S)Nc1cccc2c(O)cccc12)c1cccc(Br)c1`, the inhibition is 23.2%.

As to `CCCc1c(C(=O)Nc2ccc(F)cc2)cnn1-c1ccccc1`, the inhibition is 30.4%.

Consider `O=C(NC(Nc1nc2ccc([N+](=O)[O-])cc2s1)(C(F)(F)F)C(F)(F)F)c1ccccc1`, for which the inhibition is 87.3% (active).

For `COc1cc([N+](=O)[O-])ccc1NC(=O)COC(=O)CCOc1ccc(C)cc1`, the inhibition is 64.7% (active).

Consider `CC(=NCc1ccco1)C1=C(O)c2ccccc2C1=O`, for which the inhibition was 50.4% (active).

For `N#C/C(=C\c1ccccc1C(F)(F)F)C(=O)Nc1ccccc1F`, the inhibition was 71.7% (active).

Take `Cc1ccc2nc(Nc3ccccc3)cc(C)c2c1`: the inhibition is 43.1% (active).

For the compound `CN(C(=O)CC(NC(=O)c1ccccc1)(c1ccccc1)c1ccccc1)c1ccccc1`, the inhibition was 44.1% (active).

For `COCCNC(=O)/C(C#N)=C/c1cccc(OCc2ccccc2)c1`, the inhibition was 67% (active).

With `Cn1nc(C(F)(F)F)c2cc(NC(=O)OCC(C)(C)C)sc21`, the inhibition is 41.3% (active).

Take `Cc1cc2ncn(CCCCOc3ccccc3)c2cc1C`: the inhibition was 27.3%.

For `COc1cc(/C=C2/C(=O)ON=C2C)ccc1OCc1ccccc1F`, the inhibition is 55.5% (active).

`COc1cc(/C=C(\C#N)c2nc3ccccc3[nH]2)ccc1O`: the inhibition was 54.2% (active).

`N#C/C(=C\c1cccnc1)C(=O)Nc1ccc(SC(F)F)cc1`: the inhibition is 65.7% (active).

As to `Cc1cccc(NC(=S)Nc2ccc(Cl)c(Cl)c2)c1`, the inhibition was 63.8% (active).

With `CCc1ccc2c(c1)C1(NN=C(c3ccccc3)S1)C(=O)N2` (configuration not stated), the inhibition was 53.2% (active).

As for `Cc1ccc(N=Cc2c(O)cc(C)oc2=O)c(C)c1`, the inhibition is 12.4%.
